According to PubChem BioAssay (NCATS):
Values joined by “and” are separate entries in the source; they are usually repeats but may differ in a detail not shown here. Equal values may be shown once. Records with an inconclusive call do not appear. Active and inactive are the calls of the source. Unless noted, the rule behind the calls is not given here.

Assays:
[1] = qHTS Assay for Identifying Gametocytocidal Compounds (AID 743244; active = well fitted curve in the direction sought with a large enough effect; an effect the other way counts as inactive or inconclusive; note: potency is the fitted concentration of half-maximal effect;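 for max response: % is set by controls: 0 for no effect and ±100 for the full control effect; actives lower the fluorescent signal which means gametocytes are killed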); details: P. falciparum 3D7 stage III-V gametocytes, alamarBlue, 72 h; max response: stronger effect = lower value
Outline: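 A resazurin-based viability read-out was applied to mature P. falciparum gametocytes: 72 h compound treatment, then 24 h dye incubation, with falling fluorescence signalling gametocytocidal effect.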

[2] = qHTS profiling for inhibitors of Plasmodium falciparum (DD2) proliferation (AID 743323); details: lower = more inhibition; at 28.7 µM (top of the series) unless noted
Outline: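 Parasite DNA quantified by SYBR Green fluorescence (ex 485, em 535 nm) after saponin/Triton lysis and overnight dark incubation. Cultures: 0.3% parasitemia, 2.5% hematocrit, 72 h, 37 C; data scaled between DMSO and 0.29 uM artemisinin.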

[3] = qHTS profiling for inhibitors of Plasmodium falciparum (HB3) proliferation (AID 743324; active = well fitted curve in the direction sought with a large enough effect; an effect the other way counts as inactive or inconclusive;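 note: 100% = DMSO vehicle wells and 0% = artemisinin-treated control wells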); details: Plasmodium falciparum HB3 blood-stage proliferation; at 28.7 µM (top of the series) unless noted
Outline: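 SYBR Green fluorescence (485 ex/535 em) of lysed cultures, incubated overnight at room temperature in the dark, quantifies parasite DNA. Infected erythrocytes at 0.3% parasitemia and 2.5% hematocrit were exposed 72 h; values normalized to DMSO and 0.29 uM artemisinin controls.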

[4] = qHTS profiling of the MIPE4 collection as inhibitors of Plasmodium falciparum (3D7) proliferation (AID 743344);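 note: scaled between DMSO vehicle wells and 0.29 µM artemisinin as full inhibition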; details: P. falciparum 3D7 in erythrocytes, SYBR Green DNA fluorescence, 72 h; at 28.5 µM (top of the series) unless noted
Outline: (§1)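 Parasite DNA was quantified by SYBR Green I fluorescence (ex 485, em 535 nm) after overnight lysis in saponin/Triton buffer at room temperature. Cultures at 0.3% parasitemia and 2.5% hematocrit were first exposed to compound for 72 h at 37 C; signals were normalised to artemisinin (0.29 uM) and vehicle wells.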

[5] = qHTS profiling of the MIPE4 collection as inhibitors of Plasmodium falciparum (DD2) proliferation (AID 743345); details: P. falciparum Dd2 in erythrocytes, SYBR Green DNA, 72 h; at 28.5 µM (top of the series) unless noted
Outline: as §1

[6] = qHTS profiling of the MIPE4 collection as inhibitors of Plasmodium falciparum (DD2) proliferation (Rep 2) (AID 743346); details: P. falciparum Dd2 in erythrocytes, SYBR Green DNA, 72 h; at 28.5 µM (top of the series) unless noted
Outline: as §1

[7] = qHTS profiling of the MIPE4 collection as inhibitors of Plasmodium falciparum (HB3) proliferation (AID 743347);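 note: plate controls were DMSO vehicle wells for no effect and artemisinin wells for full effect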; details: P. falciparum HB3 in erythrocytes, SYBR Green DNA, 72 h; at 28.5 µM (top of the series) unless noted
Outline: as §1

[8] = qHTS profiling for inhibitors of Plasmodium falciparum (3D7) proliferation (AID 743322);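 note: infected erythrocytes exposed to compound for 72 h before lysis; 100% = DMSO vehicle wells and 0% = 0.29 µM artemisinin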; details: P. falciparum 3D7 proliferation; at 28.7 µM (top of the series) unless noted
Outline: as §1

Row | Compound | max response [1] | activity, percent of control [2] | remaining proliferation (% of control), lower = more inhibition [3] | parasite growth, % of DMSO control [4] | parasite growth remaining, % of DMSO control (lower = more inhibition) [5] | parasite growth, % of control (lower = inhibition) [6] | growth, % of control [7] | remaining parasite growth % (stronger effect = lower value) [8] | Potency [1]
1 | CCC(C)(C)C(=O)O[C@H]1C[C@@H](C)C=C2C=C[C@H](C)[C@H](CC[C@@H]3C[C@@H](O)CC(=O)O3)[C@H]21 | 5.81% (inactive) | 96.4% [at 9.63 µM] | 86.8% [at 9.63 µM] | 6.94% | 42% | 13.8% | 3.36% | – | –
2 | CN(C(=O)c1ccc(F)cc1C(F)(F)F)C1CCN(c2nnc(-c3ccnn3C)c3ccccc23)CC1 | 1.04% (inactive) | 71.6% | – | 16.1% | 61.1% | 45.1% | 21.1% | 59.4% | –
3 | Oc1cccc(-c2nc(N3CCOCC3)c3oc4ncccc4c3n2)c1 | -13.9% (inactive) | 2.54% | 1.45% | 6.68% [at 57.5 µM] | 8.08% [at 57.5 µM] | 21.1% [at 57.5 µM] | 5.67% [at 57.5 µM] | -0.106% | –
4 | COc1ccc(CCN2CCN(CCCc3ccccc3)CC2)cc1OC | -5.52% (inactive) | 65.7% | – | 28.6% | 95.6% | 30% | 21.1% | 9.47% | –
5 | O=C(NOC[C@H](O)CO)c1ccc(F)c(F)c1Nc1ccc(I)cc1F | 24.9% (inactive) | 98.3% | – | 86.4% | 102% | 95.7% | 97.2% | 106% | –
6 | Clc1ccc(Nc2nnc(Cc3ccncc3)c3ccccc23)cc1 | -0.822% (inactive) and -17.1% (inactive) | 2.71% | 0.459% | 34.2% | 84.7% | 63.4% | 53.1% | – | –
7 | Cn1cc(-c2ccc3nnc(C(F)(F)c4ccc5ncccc5c4)n3n2)cn1 | -4.32% (inactive) | 62.2% | 17.3% | 24.5% | 70.3% | 41.1% | 35.2% | – | –
8 | COc1ccc(CC2=NN3C([C@@H](CCc4ccccc4)[C@@H](C)O)=NC(C)C3C(=O)N2)cc1OC (some centres not stated) | -6.02% (inactive) | 64.6% | 17.1% | 87.2% | 99.9% | 46.9% | 82% | 71.5% | –
9 | Cn1c(=O)c(F)c(Nc2ccc(I)cc2F)c2c(=O)n(C[C@@H](O)CO)cnc21 | -1.37% (inactive) | 71.7% | 68.4% | 12.8% | 86.9% | 24.5% | 7.31% | – | –
10 | C[C@H](NC(=O)Cc1cc(F)cc(F)c1)C(=O)N[C@@H]1C(=O)N(C)c2ccccc2-c2ccccc21 | -14.2% (inactive) | 7.48% | 6.09% | 10.3% | 12.1% | 12.3% | 3.07% | 7.69% | –
11 | Nc1nccc(-c2ccc3noc(-c4ccc(Cl)cc4)c3c2)n1 | -14.8% (inactive) | 76.1% | 81.1% | 85.1% | 92.5% | 79.2% | 33.5% | 77.1% | –
12 | NC(=O)C1CCCc2c1[nH]c1ccc(Cl)cc21 (configuration not stated) | 9.85% (inactive) | 94.6% | 95% | 92% | 112% | 145% | 106% | – | –
13 | CN([C@@H](Cc1ccc(OS(=O)(=O)c2cccc3cnccc23)cc1)C(=O)N1CCN(c2ccccc2)CC1)S(=O)(=O)c1cccc2cnccc12 | – | 0.806% and 0.455% | -0.274% and -0.52% | 5.27% | 6.98% | 12.9% | 4.99% | – | 18.7 µM (active)
14 | CC(C=CC1=C(C)CCCC1(C)C)=CC=CC(C)=CC(=O)O | – | – | – | 76.8% and 52.8% | 85.9% and 87.9% | 81.2% and 51.5% | 106% and 85.5% | – | –
15 | CCN(c1ccccc1)c1cc(NC)[n+](C)c(C)n1 | – | 73.7% | 38.1% | 47.7% | 94.6% | 58.7% | 85.9% | – | –
16 | Cc1cnc(Nc2ccc(OCCN3CCCC3)cc2)nc1Nc1cccc(S(=O)(=O)NC(C)(C)C)c1 | – | 52.4% | 1.48% | 6.36% | 25.8% | 11% | 2.63% | 1.03% | –
